# L3MBTL1 block: inhibitors of human L3MBTL1; Q9Y468; AlphaScreen L3MBTL1–H3K9me1 peptide binding; Potency, µM (doses to about 57.1 µM), without a hit: top-dose activity, negative = inhibition, actives largely listed as inhibitors; actives 0.66% (n = 230,000); further: on the % scale 0 is the no-effect control and ±100 the full control effect; nearly all actives have a fitted effect of over 60% in size
#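 AlphaScreen proximity signal between nickel-chelate acceptor and streptavidin donor beads (final 10 ug/mL) reports binding of 50 nM L3MBTL1 to 75 nM biotin-H3 K9me1 peptide; complex incubated with compounds 30 min at room temperature; cefsulodin titration as control.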
# G9a inh: G9a (human) methyltransferase inhibition; Q96KQ7; G9a H3K9 monomethylation, AlphaScreen, 2 h; Potency, µM (titrated, usually from 102 µM), without a hit: at the top dose activity, negative = inhibition, usual class: inhibitors; actives 8.8% (n = 350,000); AID 504332; further: on the % scale 0 is the no-effect control and ±100 the full control effect; nearly all actives have a fitted effect of over 75% in size
# Target sequence (Q96KQ7 913-1193 limits assumed): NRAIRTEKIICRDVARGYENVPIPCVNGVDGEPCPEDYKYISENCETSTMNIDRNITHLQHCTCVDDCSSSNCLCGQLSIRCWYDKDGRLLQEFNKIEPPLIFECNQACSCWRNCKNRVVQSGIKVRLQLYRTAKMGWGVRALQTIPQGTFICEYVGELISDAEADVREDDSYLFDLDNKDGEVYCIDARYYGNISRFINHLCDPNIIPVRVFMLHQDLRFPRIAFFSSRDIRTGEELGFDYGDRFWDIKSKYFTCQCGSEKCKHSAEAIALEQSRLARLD
#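 Step 1: enzyme (final 20 nM) with compound, 15 min RT. Step 2: substrate peptide 500 nM and SAM 20 uM, 2 h RT. Step 3: anti-H3K9me1 antibody and AlphaScreen beads, 10 min, then plate read.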
# Sfp inh: blocks B. subtilis Sfp PPTase activity. Q9F4F7. Biochemical Sfp PPTase activity, qHTS. Potency, µM, inactives show largest response in the series, negative = inhibition, usual class: inhibitors. actives 3.5% (n = 310,000). AID 1490;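 further: the enzyme is Sfp with the accession as filed and its product quenches rhodamine fluorescence; 0% = enzyme reaction without inhibitor and -100% = no enzyme wells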
#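 Sfp 15 nM + cpd, 15 min RT; start w/ rhodamine-CoA 5 uM, BHQ-2-YbbR 12.5 uM (final); 50 mM Hepes pH 7.6, 10 mM MgCl2, 0.01% NP-40, 0.01% BSA; read 525/598 nm at 0 and 30 min.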
# BAZ2B inh: BAZ2B (human) inhibition. Q9UIF8. AlphaScreen BAZ2B-H3K14Ac peptide displacement. Potency, µM (doses to about 114 µM), for inactives: top-dose activity change, negative = inhibition, most hits filed as inhibitors. actives 4.4% (n = 360,000). AID 504333; further: on the % scale 0 is the no-effect control and ±100 the full control effect; nearly all actives have a fitted effect of over 60% in size
#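 AlphaScreen luminescence quantifies BAZ2B engagement of H3K14Ac peptide; the protein and biotinylated peptide are both at 50 nM final, buffer PBS pH 7.4 with 0.01% Tween-20, all steps at room temperature.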
# JMJD2A Tudor inh: JMJD2A Tudor domain (human) inhibition; O75164; AlphaScreen JMJD2A-Tudor / H3K4me3 peptide binding; Potency, µM (doses to about 114 µM), inactives show top-dose activity change, negative = inhibition, usual class: inhibitors; actives 4.4% (n = 390,000); further: on the % scale 0 is the no-effect control and ±100 the full control effect; nearly all actives have a fitted effect of over 50% in size
# HP1b chromo inh: HP1-beta chromodomain-methylated histone interaction inhibition; Potency, µM (top dose mostly 114 µM), without a hit: top-dose activity change, negative = inhibition, hits mostly inhibitors; AlphaScreen HP1-beta / biotin-H3K9me3 peptide binding; actives 0.56% (n = 390,000); AID 540317; P83916; further: nearly all actives have a fitted effect of over 70% in size
# Target sequence (P83916 whole entry, looked up): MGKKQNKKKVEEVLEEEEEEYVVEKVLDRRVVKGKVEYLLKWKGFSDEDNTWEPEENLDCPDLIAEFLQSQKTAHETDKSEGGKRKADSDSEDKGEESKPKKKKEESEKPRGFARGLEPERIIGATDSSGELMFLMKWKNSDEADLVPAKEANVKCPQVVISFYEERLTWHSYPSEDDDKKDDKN
#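 Compound inhibition of the preformed complex between 50 nM HP1-beta and 50 nM biotinylated H3K9me3 peptide was read by AlphaScreen. Buffer was PBS pH 7.4 with 0.01% Tween-20. Incubations ran 30 min at room temperature, with 10 ug/mL donor/acceptor beads.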
# * hit, by the source's call; ? = inconclusive; nt = not tested or not shown; [ ] = another dose, or the depositor's remark. Most compounds without a hit are left out; they make up all but 12% or so of the library. The call rests on the fitted dose curve; in most records, active means well fitted curve in the direction sought with a large enough effect; inconclusive means small, poorly fitted or top-dose-only effect, or another doubt; inactive means no such curve, though single readings can be large; an effect the other way counts as inactive or inconclusive. Potency means the concentration at half of the fitted maximal effect.
SMILES,L3MBTL1 block,G9a inh,Sfp inh,BAZ2B inh,JMJD2A Tudor inh,HP1b chromo inh
O=c1cc(C(F)(F)F)[nH]c2ccccc12,0%,-33%,16%,2%,0%,51%
CN1OC[C@@H]2CN(Cc3ccccc3)[C@H](c3cccc(Oc4ccccc4)c3)C[C@@H]21,nt,nt,nt,nt,-12%,43%
O=C(Nc1c(Cl)cccc1Cl)c1cccc2c1C(=O)N(C1CCCCC1)C2,nt,0%[59 µM],nt,nt,-9%,28%
CCc1ccc(NS(=O)(=O)c2cc(OC)ccc2OC)cc1,-1%,26%,8%,1%,-14%,27%
CCc1n[nH]c(=S)n1/N=C/c1ccc2c(c1)OCO2,2%,nt,-8%,-4%,4.5µM*,9%
Cc1cc(C)cc(N=Cc2c(O)c3ccccc3oc2=O)c1,nt,10%,19%,-4%,-17%,34%
Cc1ccc(C(OCC(O)CNCc2ccc(F)cc2)c2ccccc2)cc1 (stereo not given),nt,?,?,40µM*,79µM*,-34%
O=C(CN1C(=O)COc2ccc(S(=O)(=O)N3CCOCC3)cc21)NCc1ccc(Cl)cc1,nt,6%[59 µM],nt,-32%,7%,38%
CCCc1nc2c(C)cc(C)cc2c(N)c1CC,7%,?,0%,-34%,4.5µM*,-11%
C=CC(C)(C)c1[nH]c2ccccc2c1C1=C(O)C(=O)C(c2c[nH]c3c(CC=C(C)C)cccc23)=C(O)C1=O,nt,nt,-24%,nt,nt,nt
CCS(=O)(=O)N1CCc2cc(C(=O)Nc3cccc(C)c3C)ccc21,nt,-43%[59 µM],nt,-29%,?,-22%
CCNc1nc(NCC)nc(NC(N)=S)n1,-9%,25µM*,-7%,-5%,-8%,16%
O=[N+]([O-])c1cc(S(=O)(=O)Nc2ccccc2)ccc1N1CCN(c2ccc(O)cc2)CC1,-14%,5µM*,56µM*,28µM*,13µM*,-83%
Cn1c(=O)c2c(nc(CN3CCN(c4ccccc4)CC3)n2CCN2CCOCC2)n(C)c1=O,5%,50µM*,-3%,-1%,-13%,22%
COc1cccc(C2=NOC(C(=O)Nc3ccc4c(c3)OCO4)C2)c1OC (stereo not given),nt,45µM*,0%,-8%,-12%,0%
O=C(/C=C/c1ccco1)NC(=S)NNC(=O)c1ccco1,?,11µM*,-6%,2%,-21%,-4%
COC(=O)[C@@]1(Cc2ccc(OC)cc2)[C@H]2c3cc(C(=O)N4CCCC4)n(Cc4ccc(S(C)(=O)=O)cc4)c3C[C@H]2CN1C(=O)c1ccccc1,nt,nt,15%,nt,nt,nt
CS(=O)(=O)NCCCNc1ccc(C(F)(F)F)cc1[N+](=O)[O-],nt,-21%,3%,-33%,-14%,9%
O=C(CSc1nc2ccccc2s1)NC1CCCC1,nt,22µM*,-7%,-23%,-10%,5%
CC(=O)Oc1ccc2nc(-c3ccco3)oc(=O)c2c1,-8%,-38%[59 µM],8%,-24%,28µM*,21%
COC(=O)C(Cc1c[nH]c2ccccc12)NC(=O)c1ccc2nc[nH]c2c1 (stereo not given),6%,-46%,nt,-7%,-16%,22%
Cc1ccc(S(=O)(=O)c2c(Nc3cc(F)ccc3F)sc(C(=O)c3ccc(F)cc3)c2N)cc1,nt,-6%[59 µM],nt,-18%,-19%,26%
CCN(C(=O)Cn1cnc2onc(-c3ccc(F)cc3)c2c1=O)c1cc(C)ccc1C,nt,-8%[59 µM],nt,6%[57.1 µM],-14%,8%
CCOc1cc(C2Nc3cccc4cccc(c34)N2)ccc1O,nt,10µM*,-12%,?,-33%,-35%
CCNc1ncc2nc(C)c(=O)n(CCc3ccccc3)c2n1,nt,-1%[0.501 µM],16%,nt,nt,nt
SMILES,L3MBTL1 block,G9a inh,Sfp inh,BAZ2B inh,JMJD2A Tudor inh,HP1b chromo inh
C[Si](C)(C/C=C/CC[C@H](O)C1=CCCCC1=O)c1ccccc1,nt,nt,-12%,nt,nt,nt
CC(C)C(=O)N1CCN(c2ccccc2NC(=S)NC(=O)/C=C/c2ccco2)CC1,-4%,nt,nt,nt,-34%,-11%[57 µM]
COc1ccc(C(=O)Nc2nnc(C(C)C)s2)cc1OC,nt,8%[59 µM],nt,3%,12%,7%
Cc1ccc(CCNC(=O)C2CCN(S(=O)(=O)N3CCOCC3)CC2)cc1,nt,10%,5%,-4%,28µM*,?
CC(=O)N1c2ccc(S(=O)(=O)Nc3ccc(Cl)cc3C)cc2CC1C (stereo not given),nt,9%[59 µM],nt,-14%,-6%,18%
Cc1nc2sc(C(=O)Nc3ccc(F)cc3)c(N)c2c(-c2ccc(Br)cc2)c1C(=O)Nc1ccc(Cl)cc1,nt,-23%[59 µM],nt,-2%,11%,70%
C[C@@H]1NC(=O)c2cc([N+](=O)[O-])cc(I)c2OCC[C@@H](C(N)=O)NC(=O)[C@H](CCC(=O)O)NC1=O,-8%,28µM*,-8%,?,nt,nt
CC(=O)c1ccc2c(c1)Nc1ccccc1S2,nt,2.8µM*,6%,4%,-7%[57.1 µM],-1%
CCN(CC)c1ccc(NC(=O)CN2C(=O)CSc3ncccc32)c(C)c1,nt,79µM*,-7%,60%,-32%,10%
CC1(O)CC(c2ccc(Cl)cc2)=NN1C(=O)c1ccc([N+](=O)[O-])cc1 (stereo not given),?,?,17%,14µM*,-24%[11.4 µM],?
O=C(CN1CCc2ccccc2C1)Nc1ccc(OC(F)(F)F)cc1,nt,-14%[2.33 µM],16%,18%,30%,85%
CC1(C)Oc2cc3c(cc2O1)OC(C)(C)O3,nt,nt,-18%,nt,nt,nt
Cc1cc(-c2ccccc2)nc2cc(C(N)=O)nn12,-15%,28µM*,-9%,-15%,-17%,23%
COC(=O)c1cc(=O)n(Cc2ccco2)c(=Nc2ccc(F)c(Cl)c2)s1,nt,35µM*,?,?,?,-21%
COc1cccc(Nc2ccc3cc(S(=O)(=O)N4CCC(C)CC4)ccc3n2)c1,nt,?,nt,10%,25%,77%
CCOc1ccc2nc(SC3CC(=O)N(c4ccc(OC)cc4)C3=O)sc2c1 (stereo not given),-3%,13µM*,-5%,-2%,1%[57.1 µM],72%
Cc1nn(-c2ccccc2)c2c1N(CC(=O)N1CCN(c3ccc(F)cc3)CC1)C(=O)CS2,nt,3%[59 µM],nt,-1%,-10%,58%
Cc1ccc(NC(=O)CC2S/C(=N/N=C3/NC(=O)CS3)NC2=O)cc1 (stereo not given),?,?,4%,56µM*,?,44%
COc1ccc(N2CCN(C(=O)c3cn(Cc4ccccc4)nc3-c3cccnc3)CC2)cc1,-2%,8.9µM*,nt,-36%,-31%,4%
Cc1cc(OCc2nnc(SC(C)C(=O)O)n2-c2ccccc2)ccc1Cl (stereo not given),-10%,?,16%,-39%,?,43%
CCC1C(=O)CC(c2ccco2)NC1c1ccco1 (stereo not given),6%,-15%[59 µM],3%,9%,-10%,27%
C=CCn1c(=O)c2ccccc2n2c(SCC(=O)N(C)C)nnc12,nt,0%,5%,-16%,-3%,38%
O=S(=O)(NCc1csc(-c2ccccc2)n1)c1ccccc1,nt,2%[59 µM],nt,6%,-4%,14%

# Screening data: PubChem BioAssay, National Center for Advancing Translational Sciences (NCATS)
